Assay results as given in PubChem BioAssay AID504834 (National Center for Advancing Translational Sciences (NCATS), 2011).
The whole screen tested about 320,000 compounds, of which about 22,000 (6.9%) were called active. Not shown: some 27% with an inconclusive outcome. Only a selection was taken, and actives are over-represented in it overall. Unmarked numbers belong to inactive results. Calls follow the shape of the dose curve; as a rule, active = well fitted inhibition curve with a large enough effect; inconclusive = small, poorly fitted or top-dose-only effect, or another doubt; inactive = no such curve, though single readings can be large or run the other way.

assay: Primary qHTS for delayed death inhibitors of the malarial parasite plastid, 96 hour incubation; settings: P. falciparum luciferase reporter growth; series mostly up to 28.7 µM; activity change, negative = inhibition: at the top concentration
How it was run: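 96 h incubation, 37 C, 5% CO2, of luciferase-reporter P. falciparum-infected RBCs (2% hematocrit, 0.05% parasitemia final) with test compounds; endpoint luminescence.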
% is scaled to controls: 0 for no effect and ±100 for the full control effect; potency is read from the fitted curve at half-maximal effect.

Row | Structure (SMILES) | activity change, negative = inhibition | Potency
1 | O=C(COc1ccc(Cl)cc1)Nc1ccc2c(c1)OCO2 | 45.3% | 
2 | O=C(CN1CCCCC1)Nc1ccc(Br)cc1C(=O)c1ccccc1Cl |  | 1.85 µM (active)
3 | COc1cc(C(=O)NCC2(c3ccccc3)CCCC2)ccc1OC(C)C | 33% | 
4 | CCN(CC)CCNC(=O)c1ccc(NC(=O)c2cc(-c3ccncc3)nc3ccccc23)cc1 |  | 8.28 µM (active)
5 | COc1ccc(-c2cnc(SCCNC(=O)c3ccc4c(c3)OCO4)[nH]2)cc1 | -6.78% | 
6 | Cn1cccc1C(=O)NNC(=O)COc1ccc(Br)cc1 | 25.8% | 
7 | CCC(CCC(C)C1CCC2C3CC=C4CC(O)CC[C@@]4(C)C3CC[C@@]12C)C(C)C (stereo partly specified) | 19% | 
8 | CCOC(=O)CSc1nc2ccc(C)cc2n2cnnc12 | -4.99% | 
9 | O=C1Nc2ccccc2/C1=C/c1ccnc2ccccc12 | 0.418% | 
10 | CCOc1ccccc1N(CC(=O)Nc1ccccc1C(=O)OC)S(C)(=O)=O | 19.4% | 
11 | COc1ccccc1N=C1SC(C)CN1C(=O)C1CCC1 (stereo unspecified) |  | 10.4 µM (active)
12 | O=C1CSc2ccc(S(=O)(=O)NCc3ccccc3)cc2N1 | -13.5% | 
13 | CN(C)S(=O)(=O)c1cccc(C(=O)Nc2cccnc2)c1 |  | 3.29 µM (active)
14 | COc1ccc(C(C)=O)cc1COc1ccc(Cl)c(C)c1 | 22.6% | 
15 | COc1cccc(NC(=O)CN(C)CC(=O)c2c(N)n(Cc3ccccc3)c(=O)n(C)c2=O)c1 | -24.5% | 
16 | CCCCC(c1nnnn1CS(=O)(=O)c1ccc(C)cc1)N1CCC(C(N)=O)CC1 (stereo unspecified) | -0.154% | 
17 | CC(=O)N1N=C(c2ccccc2)OC1c1cccnc1 (stereo unspecified) | 22.8% | 
18 | COc1ccc(CCNS(=O)(=O)c2ccc(F)cc2)cc1OC | 4.43% | 
19 | CCC(C)(C)NC(=O)C(c1cccn1C)N(Cc1ccc(C)cc1)C(=O)Cn1nnc2ccccc21 (stereo unspecified) | -27.8% | 
20 | COc1ccc(NC(=O)NC2CC3CCCC(C2)N3Cc2ccccc2)cc1 (stereo unspecified) | 108% | 
21 | Cc1ccc2nc(NC(=O)C3CSC4(C)CCC(=O)N34)sc2c1 (stereo unspecified) | 50% | 
22 | O=C(Cn1nc(C(=O)O)c2ccccc2c1=O)Nc1ccc(F)cc1 | 50.2% | 
23 | COC(=O)c1sc(NC(=S)NC(=O)c2ccc(C)cc2)nc1C | 129% | 
24 | Cc1nc2cccnc2nc1C | 36.2% | 
25 | CSCCC(NC(=O)c1ccco1)C(=O)Nc1cc(C)ccn1 (stereo unspecified) | 157% | 
26 | COc1ccc(/C=N/NC(=O)c2ccc(Cl)cc2)cc1COC(C)=O | 13.5% | 

Row | Structure (SMILES) | activity change, negative = inhibition | Potency
27 | CCN(CC)S(=O)(=O)c1cccc(C(=O)Nc2ccccc2)c1 | -28% | 
28 | CC1CCCCC12NC(=O)N(CC(=O)OCC(=O)NCc1ccc(F)cc1)C2=O (stereo unspecified) | 7.88% | 
29 | CCOC(=O)C1CCN(C(=O)CSc2cc(=O)n(C)c3ccccc23)CC1 |  | 2.33 µM (active)
30 | CCOc1ccccc1NC(=O)Cc1cccs1 | 341% | 
31 | Cc1ccc2nc(N3CCN(C(=O)c4ccco4)CC3)sc2c1 | -9.37% | 
32 | CCN(CC(=O)Nc1cccc(S(N)(=O)=O)c1)Cc1nc2ccccc2c(=O)[nH]1 | -6.39% | 
33 | Cc1cccc(OCC(=O)NCC(=O)N/N=C/c2ccc(N(C)C)cc2)c1 |  | 7.38 µM (active)
34 | CC(Sc1nnc(CNC(=O)c2ccccc2F)n1C)C(=O)Nc1nccs1 (stereo unspecified) | 7.6% | 
35 | CN(C)c1ccc(/C=C2\CC3C4CC=C5CC(O)CCC5(C)C4CCC3(C)C2=O)cc1 (stereo unspecified) |  | 2.33 µM (active)
36 | CC(C)(C)c1nc(NCC2CCCO2)c2nnn(Cc3ccccc3)c2n1 (stereo unspecified) | -41.5% | 
37 | Cc1ccc2nc(N(CCN(C)C)C(=O)C3=COCCO3)sc2c1 | -2.19% | 
38 | CCc1ccc(NC(=O)Cn2nc(C)c([N+](=O)[O-])c2C)cc1 | 11.4% | 
39 | Cc1c(CN2CCC(n3nccc3NC(=O)CCc3ccccc3)CC2)cnn1C | -5.6% | 
40 | Cc1cccc(OCC(=O)NC(=S)Nc2ccccc2N2CCOCC2)c1 | 19.3% | 
41 | Cc1cc(C)cc(N(CC(=O)NCC2CCCO2)S(=O)(=O)c2c(C)noc2C)c1 (stereo unspecified) | -10.5% | 
42 | Cc1ccc(NC(=O)COc2ccc(/C=N\NC(=O)c3cccnc3)cc2)cc1C | -17.2% | 
43 | O=C(COc1ccc(-n2cnnn2)cc1)Nc1ccccc1Cl | 7.51% | 
44 | O=C(Nc1ccccc1[N+](=O)[O-])C1C(c2ccccc2)=C1c1ccccc1 |  | 13.1 µM (active)
45 | Cc1cccc(C)c1NC(=O)CSc1nc2c([nH]1)c(=O)n(C)c(=O)n2C | -3.18% | 
46 | O=C(CNCc1cccs1)Nc1cc(S(=O)(=O)N2CCCC2)ccc1Cl | -2.83% | 
47 | CCOc1ccc(/C=C/C(=O)N(CC)CC(=O)NCc2cccs2)cc1OC | 4.59% | 
48 | Cc1cc(C)cc(NC(=O)CCN2C(=O)c3ccccc3C2=O)c1 | 8.26% | 
49 | COC(=O)CNS(=O)(=O)c1ccc(OC)cc1 | 3.86% | 
50 | CN(Cc1ccc(F)cc1Cl)S(=O)(=O)c1cccs1 | 0.235% | 
51 | Cc1cccc(C)c1NC(=O)N1CC(C)OC(C)C1 (stereo unspecified) | 17.2% | 
52 | Cc1cccnc1NC(=O)c1cccc(S(=O)(=O)N2CCN(c3ccc(F)cc3)CC2)c1 | -18.5% | 

Row | Structure (SMILES) | activity change, negative = inhibition | Potency
53 | COc1ccc(C(=O)Nc2ccccc2C(=O)N/N=C/c2ccccc2OC)cc1 | -12.8% | 
54 | CN1CCc2nc(SC(C(=O)O)c3ccccc3)c(C#N)c(-c3cccs3)c2C1 (stereo unspecified) | 2.82% | 
55 | CC12CCC(C(=O)N(c3cccc(Cl)c3)C1=O)C2(C)C (stereo unspecified) | 86.3% | 
56 | CCCCCNC(=O)C1c2ccccc2Oc2ccccc21 | 0% | 
57 | COc1ccc(C(=O)NCc2nnc(SCC(=O)NC3=NCCS3)n2C)cc1 | 16.2% | 
58 | CC(=O)c1ccc(NC(=O)c2cc(-c3cccs3)on2)cc1 | 263% | 
59 | COc1ccc(C)cc1NC(=O)NCc1ccccn1 | 14.6% [at 5.75 µM] | 
60 | O=C(C1CCCN(S(=O)(=O)c2ccccc2)C1)N1CCN(c2ccc(F)cc2)CC1 (stereo unspecified) | 107% | 
61 | COc1ccc(OC)c(NC(=O)C2CCCN2S(=O)(=O)c2cccc3nsnc23)c1 (stereo unspecified) |  | 13.1 µM (active)
62 | Cc1ccc2cccc(OCCCOc3ccccc3CO)c2n1 | 42.1% | 
63 | Clc1ccc(Nc2ncnc3c2nnn3Cc2ccccc2)cc1 | -4.29% | 
64 | COc1ccc(C(=O)OCC(=O)Nc2ccc3[nH]c(=O)[nH]c3c2)c(OC)c1OC | 7.27% | 
65 | Cc1cc(Cl)nc(NC(=O)Nc2cccc(Cl)c2)n1 | 26.6% | 
66 | O=C(O)CSCC(=O)Nc1ccc(C(F)(F)F)cc1 | -5.68% | 
67 | O=C(Nc1ccc(C(=O)NCc2ccccc2Cl)cc1)C1=CSCCO1 | -3.26% | 
68 | O=C(O)c1ccccc1C(=O)Nc1ccccc1[N+](=O)[O-] | 56.4% | 
69 | CCOC(=O)C1=C(C)NC(=O)NC1c1ccccc1 (stereo unspecified) | -18.4% | 
70 | O=C(CNc1ccccc1N1CCCC1=O)Nc1cc(Cl)ccc1-n1cncn1 | 41.9% | 
71 | CCOC(=O)C1=C(CN2CCc3ccccc32)NC(=O)NC1c1cccc([N+](=O)[O-])c1 (stereo unspecified) |  | 8.28 µM (active)
72 | Cc1ccc(S(=O)(=O)c2c[nH]c3ccc(C)cc3c2=O)cc1 | 36.3% | 
73 | O=C(CN1CCC(NC(=O)Nc2ccccc2)CC1)Nc1cccc([N+](=O)[O-])c1 | -7.75% | 
74 | CC(=O)Nc1cccc(C(=O)OCN2C(=O)c3ccccc3C2=O)c1 | -2.17% | 
75 | COc1cccc(-n2nc(C(=O)N3CCN(Cc4ccccc4)CC3)c3ccccc3c2=O)c1 |  | 5.22 µM (active)
76 | CCOC(=O)c1ccc(N2C(=O)CC(N3CC(C)OC(C)C3)C2=O)cc1 (stereo unspecified) | 7.59% | 
77 | COC(=O)c1[nH]c2ccccc2c1NC(=O)CN1CCCc2ccccc21 |  | 3.29 µM (active)
78 | CC(CN1CCOCC1)OC(=O)c1ccc(Cl)cc1Cl (stereo unspecified) | 5.52% | 

Row | Structure (SMILES) | activity change, negative = inhibition | Potency
79 | COc1ccc(NC(=O)c2cc(-c3cc(OC)c(OC)c(OC)c3)nc3ccccc23)c(OC)c1 |  | 2.62 µM (active)
80 | COc1cccc(/C=N\NC(=O)C2=NNC(=O)C2C)c1O (stereo unspecified) |  | 4.15 µM (active)
81 | CCOC(=O)c1cc(S(=O)(=O)NCCc2ccc(OC)c(OC)c2)cn1C |  | 13.1 µM (active)
82 | O=C(CSc1nc2ccccc2c(=O)n1-c1ccc(F)cc1)NC1CC1 | -26.1% | 
83 | O=C1CC(c2cccc(F)c2)C2=C(CCCC2=O)N1 (stereo unspecified) |  | 9.28 µM (active)
84 | O=C(NCCN1CCOCC1)Nc1cccc(Cl)c1 | 105% | 
85 | CC1CCCC(C)N1C(=O)COC(=O)COc1ccccc1C#N (stereo unspecified) | -0.308% | 
86 | CCOC(=O)C1CCCN(S(=O)(=O)c2ccc3c(c2)C(C)(C)C(=O)N3C)C1 (stereo unspecified) | 38.7% | 
87 | O=C(Cc1ccc(Br)cc1)NCCN1CCOCC1 | 0.209% | 
88 | O=C(CN1CCCCCC1)Nc1ccc(Br)cc1[N+](=O)[O-] | 69.6% | 
89 | Cn1cnnc1Sc1ccc(CN2CCN(C3CCCC3)C(CCO)C2)o1 (stereo unspecified) | 1.4% | 
90 | COc1ccc(C(=O)Nc2ccc(C(=O)NCC3CCCO3)cc2)c(OC)c1OC (stereo unspecified) | -8.54% | 
91 | COc1ccc(C)cc1NC(=O)CNCc1cccs1 |  | 11.7 µM (active)
92 | O=C(C1CCN(S(=O)(=O)c2ccc(Br)s2)CC1)N1CCN(c2ccccc2)CC1 | 22.1% | 
93 | COc1cccc(CNC(=O)c2nnn(CC(=O)Nc3cc(Cl)ccc3C)c2N)c1 |  | 3.7 µM (active)
94 | Cc1ccc(-c2nc(CS(=O)CC(=O)NC3CCCC3)c(C)o2)cc1 (stereo unspecified) |  | 4.65 µM (active)
95 | O=C(Nc1ccc2c(c1)CCC2)c1cccc(S(=O)(=O)N2CCN(c3ccc(F)cc3)CC2)c1 |  | 9.28 µM (active)
96 | O=C(CN1CCCCCC1)Nc1ccc(Br)cc1Br | 55.1% | 
97 | O=C(Nc1cc(C(F)(F)F)ccc1Cl)c1cc(C2CC2)on1 | -29.2% | 
98 | Cc1cc(C)c(C2C3=C(Nc4c2c(C)nn4-c2ccccn2)c2ccccc2C3=O)c(C)c1 (stereo unspecified) |  | 6.57 µM (active)
99 | CN(C)C(=O)Oc1ccc(NC(=O)N2CCOCC2)cc1 |  | 3.29 µM (active)
100 | N#CCCN1CCN(S(=O)(=O)c2ccc(S(=O)(=O)N3CCCC3)cc2)CC1 | 13.4% | 
101 | O=C(COC(=O)c1ccccc1Br)Nc1nnc(-c2ccccc2)o1 | 6.55% | 
